# Measurements published in PubChem BioAssay (Tox21).
# Results filed as inconclusive are left out. A call without a number means that no potency is given here. The source made the active and inactive calls. Unless noted, calls follow the shape of the dose curve; as a rule, active = well fitted curve in the direction sought with a large enough effect in the repeat runs; inconclusive = weak or mixed curves; inactive = no such curve, though single readings can be large; an effect the other way counts as inactive or inconclusive.
# Columns and labels:
# [1] = qHTS assay to identify aromatase inhibitors - cell viability counter screen (AID 743084); settings: MCF-7 aro ERE viability, CellTiter-Fluor, 24 h; series mostly up to 70.3 µM;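 also: cells stimulated with testosterone during compound exposure; nearly all actives have a fitted effect of over 55% in size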
# [2] = biological target: Peroxisome proliferator-activated receptor gamma (Homo sapiens) (UniProt P37231); assay: qHTS assay to identify small molecule agonists of the peroxisome proliferator-activated receptor gamma (PPARg) signaling pathway (AID 743094; active = well fitted activation curve with a large enough effect in the signal ratio in the repeat runs, not every such curve was filed as active; the % refers to the signal ratio; also: potency is read from the fitted curve at half-maximal effect); settings: HEK293H PPARg-UAS-bla, beta-lactamase FRET ratio, 17 h; series mostly up to 57 µM
# Summary of the method: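 Compounds dissolved in DMSO were added to PPARg UAS-bla HEK293H cells for 17 h at 37C, and reporter expression was quantified by fluorescence intensity after 1 h with LiveBLAzer B/G FRET substrate.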
# [3] = qHTS assay to identify small molecule antagonists of the peroxisome proliferator-activated receptor gamma (PPARg) signaling pathway - cell viability counter screen (AID 743194); settings: PPARg-bla HEK293H viability, CellTiter-Glo luminescence, 17 h, co-treated with 50 nM rosiglitazone; series mostly up to 62.6 µM; also: nearly all actives have a fitted effect of over 55% in size
# Summary of the method: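 Viability was measured as CellTiter-Glo luminescence in GeneBLAzer PPARg UAS-bla HEK293H cells. These cells had been exposed 17 h at 37 C to compounds together with rosiglitazone at 50 nM final, with the beta-lactamase readout taken in the same wells.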
# [4] = qHTS assay for small molecule agonists of the antioxidant response element (ARE) signaling pathway (AID 743202; active = well fitted activation curve with a large enough effect in the signal ratio in the repeat runs, not every such curve was filed as active; the % refers to the signal ratio; also: potency is read from the fitted curve at half-maximal effect); settings: HepG2 ARE-bla reporter, beta-lactamase FRET, 16 h; series mostly up to 73.3 µM
# Summary of the method: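 An ARE-responsive beta-lactamase gene stably integrated in HepG2 cells serves as reporter. After 5 h plating and 16 h compound incubation at 37 C, fluorescence of the B/G FRET substrate was measured.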
# [5] = qHTS assay for small molecule agonists of the antioxidant response element (ARE) signaling pathway - cell viability counter screen (AID 743203; calls by dose curve; also: nearly all actives have a fitted effect of over 55% in size); settings: ARE-bla HepG2 viability, CellTiter-Glo luminescence, 16 h; series mostly up to 73.3 µM
# Summary of the method: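 Following 16 hrs of compound treatment at 37C, HepG2 cells with an ARE-controlled beta-lactamase gene were lysed with CellTiter-Glo. Luminescence was read after 30 min at room temperature.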
# [6] = qHTS assay for small molecule activators of the heat shock response signaling pathway - cell viability counter screen (AID 743209); settings: HSE-bla HeLa viability, CellTiter-Glo luminescence, 5 h; series mostly up to 62.6 µM; also: nearly all actives have a fitted effect of over 50% in size
# Summary of the method: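 Readout: CellTiter-Glo luminescence, 30 min at room temperature. System: HSE-bla HeLa cells, 1500/well, plated overnight. Treatment: compounds in DMSO, 5 h at 37 C.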
# [7] = qHTS assay for small molecule activators of the heat shock response signaling pathway (AID 743210; active = well fitted activation curve with a large enough effect in the signal ratio in the repeat runs, with a control signal flat, not every such curve was filed as active; the % refers to the signal ratio; also: potency is read from the fitted curve at half-maximal effect;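 as to activation: HeLa cells with beta-lactamase reporter driven by heat shock elements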); settings: HeLa HSE-bla reporter, beta-lactamase ratio, 5 h; series mostly up to 62.6 µM
# Summary of the method: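 In HSE-bla HeLa cells, 5 h compound incubation (37 C) precedes addition of LiveBLAzer B/G substrate; after 2.5 h at room temperature, fluorescence intensity indicates reporter induction.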
# [8] = biological target: Peroxisome proliferator-activated receptor delta (Homo sapiens) (UniProt Q03181); assay: qHTS assay to identify small molecule agonists of the peroxisome proliferator-activated receptor delta (PPARd) signaling pathway (AID 743212; calls by dose curve; also: potency is read from the fitted curve at half-maximal effect); settings: HEK293H PPARd-UAS-bla, beta-lactamase FRET ratio, 17 h; series mostly up to 62.6 µM
# Summary of the method: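 HEK293H UAS-bla reporter cells, human PPARd system; compounds delivered in DMSO after 5 h plating, then at 37 C. Beta-lactamase FRET read, 2 h RT substrate step.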
# [9] = qHTS assay to identify small molecule antagonists of the farnesoid-X-receptor (FXR) signaling pathway - cell viability counter screen (AID 743221; active = well fitted cell-killing curve with a large enough effect in the repeat runs, not every such curve was filed as active; also: nearly all actives have a fitted effect of over 50% in size); settings: FXR-bla HEK293T viability, CellTiter-Glo luminescence, 16 h; series mostly up to 62.6 µM
# Summary of the method: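 Luminescence from CellTiter-Glo measures cytotoxicity in GeneBLAzer FXR-UAS-bla HEK 293T cells. Cells were exposed to compounds with 50 uM chenodeoxycholic acid (final) for 16 h at 37 C, in wells also used for the reporter readout.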
# [10] = biological target: Vitamin D3 receptor (Homo sapiens) (UniProt P11473); assay: qHTS assay to identify small molecule antagonists of the vitamin D receptor (VDR) signaling pathway (AID 743223; active = well fitted inhibition curve with a large enough effect in the signal ratio in the repeat runs, not every such curve was filed as active; the % refers to the signal ratio); settings: VDR-UAS-bla HEK293T, beta-lactamase FRET ratio, 16 h; series mostly up to 61 µM
# Summary of the method: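 Antagonist mode uses 1alpha,25-dihydroxyvitamin D3 at 3 nM final as stimulus. VDR-bla cells receive compounds in DMSO, incubate 16 h at 37C, then a beta-lactamase FRET substrate for 2 h at room temperature before fluorescence measurement.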
# [11] = qHTS assay to identify small molecule that activate the aryl hydrocarbon receptor (AhR) signaling pathway - cell viability counter screen (AID 743086); settings: HepG2-AhR-luc viability, CellTiter-Fluor, 24 h; series mostly up to 70.3 µM;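 also: HepG2 liver cells carrying the AhR DRE luciferase reporter; nearly all actives have a fitted effect of over 45% in size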
# Summary of the method: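 Cytotoxicity counter screen: CellTiter-Fluor signal (30 min, 37 C) in 4000 HepG2 cells/well carrying the DRE-luciferase reporter, following 24 h compound exposure at 37 C.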
# [12] = biological target: Peroxisome proliferator-activated receptor gamma (Homo sapiens) (UniProt P37231); assay: qHTS assay to identify small molecule antagonists of the peroxisome proliferator-activated receptor gamma (PPARg) signaling pathway (AID 743191; calls by dose curve; also: nearly all actives have a fitted effect of over 30% in size; also: potency is read from the fitted curve at half-maximal effect); settings: HEK293H PPARg-UAS-bla, beta-lactamase ratio, antagonist, 17 h; series mostly up to 62.6 µM
# Summary of the method: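 Beta-lactamase reporter under UAS control in HEK293H PPARg-bla cells; compound treatment 17 h at 37C. Read-out: fluorescence intensity after 1 h room-temperature incubation with LiveBLAzer B/G FRET substrate.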
# [13] = qHTS assay to identify small molecule antagonists of the peroxisome proliferator-activated receptor delta (PPARd) signaling pathway - cell viability counter screen (AID 743213); settings: PPARd-bla HEK293H viability, CellTiter-Glo luminescence, 17 h; series mostly up to 62 µM; also: nearly all actives have a fitted effect of over 50% in size
# Summary of the method: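 PPARd-bla HEK293H cells were treated with compounds plus agonist L165041 (300 nM final) for 17 h at 37 C. Viability was then read in the same wells by CellTiter-Glo luminescence after 30 min at room temperature.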
# [14] = biological target: Bile acid receptor (Homo sapiens) (UniProt Q96RI1); assay: qHTS assay to identify small molecule agonists of the farnesoid-X-receptor (FXR) signaling pathway (AID 743220; active = well fitted activation curve with a large enough effect in the signal ratio in the repeat runs, not every such curve was filed as active; the % refers to the signal ratio); settings: HEK293T FXR-UAS-bla, beta-lactamase FRET ratio, 16 h; series mostly up to 62.6 µM
# Summary of the method: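 Beta-lactamase reporter under UAS control in GeneBLAzer FXR HEK 293T cells (5000/well) measured with LiveBLAzer FRET substrate after 2 h at room temperature. Compound exposure lasted 16 h at 37C.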
# [15] = biological target: Bile acid receptor (Homo sapiens) (UniProt Q96RI1); assay: qHTS assay to identify small molecule antagonists of the farnesoid-X-receptor (FXR) signaling pathway (AID 743217; active = well fitted inhibition curve with a large enough effect in the signal ratio in the repeat runs, not every such curve was filed as active; the % refers to the signal ratio); settings: HEK293T FXR-UAS-bla, beta-lactamase ratio, CDCA-stimulated, 16 h; series mostly up to 62.6 µM
# Summary of the method: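 GeneBLAzer FXR-UAS-bla HEK 293T, CDCA-stimulated (50 uM final). Compound treatment 16 h, 37 °C. Detection: beta-lactamase cleavage of B/G FRET substrate, fluorescence.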
# [16] = qHTS assay to identify small molecule agonists of the farnesoid-X-receptor (FXR) signaling pathway - cell viability counter screen (AID 743218); settings: FXR-bla HEK293T viability, CellTiter-Glo luminescence, 16 h; series mostly up to 62.6 µM; also: nearly all actives have a fitted effect of over 45% in size
# Summary of the method: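 Parallel cytotoxicity test: compound-treated (16 h, 37 C) HEK 293T FXR-bla reporter cells were lysed with CellTiter-Glo and luminescence recorded.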
# [17] = qHTS assay to identify small molecule agonists of the peroxisome proliferator-activated receptor delta (PPARd) signaling pathway - cell viability counter screen (AID 743211); settings: PPARd-bla HEK293H viability, CellTiter-Glo luminescence, 17 h; series mostly up to 62.6 µM; also: nearly all actives have a fitted effect of over 55% in size
# Summary of the method: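 HEK293H PPARd-bla, 3000 cells/well; 5 h preincubation 37C/5% CO2; cpd in DMSO, 17 h 37C; B/G FRET substrate 2 h RT; CellTiter-Glo 30 min RT, luminescence.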
# [18] = biological target: Peroxisome proliferator-activated receptor delta (Homo sapiens) (UniProt Q03181); assay: qHTS assay to identify small molecule antagonists of the peroxisome proliferator-activated receptor delta (PPARd) signaling pathway (AID 743215; active = well fitted inhibition curve with a large enough effect in the signal ratio in the repeat runs, not every such curve was filed as active; the % refers to the signal ratio;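 also: cells stimulated with agonist L165041 at 300 nM final during compound exposure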); settings: HEK293H PPARd-UAS-bla, beta-lactamase FRET ratio, antagonist, 17 h; series mostly up to 62 µM
# Summary of the method: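 HEK293H UAS-bla, PPARd; agonist L165041 300 nM final with cpd in DMSO; 37 C 17 h; FRET substrate, RT 2 h; fluorescence intensity.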
# [19] = biological target: Vitamin D3 receptor (Homo sapiens) (UniProt P11473); assay: qHTS assay to identify small molecule agonists of the vitamin D receptor (VDR) signaling pathway (AID 743222; calls by dose curve); settings: HEK293T VDR-UAS-bla, beta-lactamase FRET ratio, 16 h; series mostly up to 63.5 µM
# Summary of the method: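 In VDR-bla cells, compound-induced beta-lactamase expression is quantified by FRET substrate fluorescence. Treatment lasts 16 h at 37C; substrate develops 2 h at room temperature.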
# [20] = biological target: Aryl hydrocarbon receptor (Homo sapiens) (UniProt P35869); assay: qHTS assay to identify small molecule that activate the aryl hydrocarbon receptor (AhR) signaling pathway (AID 743085); settings: HepG2 AhR-luc (HG2L7.5c1), luciferase, 24 h; series mostly up to 70.3 µM;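 also: HG2L7.5c1 human HepG2 liver cells with stably integrated DRE-driven firefly reporter; nearly all actives have a fitted effect of over 15% in size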
# Summary of the method: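 Cell line HG2L7.5c1 (human hepatoma, 20× DRE-luc). Plated, 5 h 37C, compound/DMSO added, 24 h 37C. CellTiter-Fluor 30 min 37C → fluorescence; then ONE-Glo 30 min RT → luminescence.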
# Chain of Bile acid receptor (Homo sapiens) (Q96RI1 whole entry, looked up): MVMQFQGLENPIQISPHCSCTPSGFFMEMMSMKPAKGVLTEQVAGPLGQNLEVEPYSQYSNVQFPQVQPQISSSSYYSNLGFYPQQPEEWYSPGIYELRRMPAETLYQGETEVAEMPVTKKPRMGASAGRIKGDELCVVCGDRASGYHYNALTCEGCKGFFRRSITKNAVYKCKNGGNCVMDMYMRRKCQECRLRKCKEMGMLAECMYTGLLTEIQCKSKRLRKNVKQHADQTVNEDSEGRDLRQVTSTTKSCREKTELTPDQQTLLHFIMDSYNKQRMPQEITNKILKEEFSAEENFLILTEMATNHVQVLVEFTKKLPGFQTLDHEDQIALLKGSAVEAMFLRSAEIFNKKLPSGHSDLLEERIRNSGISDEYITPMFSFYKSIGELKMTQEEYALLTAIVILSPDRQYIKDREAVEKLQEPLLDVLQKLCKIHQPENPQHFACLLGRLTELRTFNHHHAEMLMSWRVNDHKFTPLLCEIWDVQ
# Chain of Peroxisome proliferator-activated receptor gamma (Homo sapiens) (P37231 whole entry, looked up): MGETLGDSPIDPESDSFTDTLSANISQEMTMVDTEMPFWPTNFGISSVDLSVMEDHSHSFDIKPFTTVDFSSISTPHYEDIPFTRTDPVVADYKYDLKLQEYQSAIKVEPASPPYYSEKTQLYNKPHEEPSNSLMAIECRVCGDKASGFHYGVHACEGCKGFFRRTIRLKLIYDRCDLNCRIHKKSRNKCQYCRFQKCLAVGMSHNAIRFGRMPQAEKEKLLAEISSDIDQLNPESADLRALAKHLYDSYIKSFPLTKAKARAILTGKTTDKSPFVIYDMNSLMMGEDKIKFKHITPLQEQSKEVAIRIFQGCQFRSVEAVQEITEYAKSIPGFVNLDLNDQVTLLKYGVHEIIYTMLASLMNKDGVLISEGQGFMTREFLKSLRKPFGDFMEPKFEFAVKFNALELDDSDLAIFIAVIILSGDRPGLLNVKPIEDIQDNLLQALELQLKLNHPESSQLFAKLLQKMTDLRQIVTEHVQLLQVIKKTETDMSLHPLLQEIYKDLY
# Chain of Vitamin D3 receptor (Homo sapiens) (P11473 whole entry, looked up): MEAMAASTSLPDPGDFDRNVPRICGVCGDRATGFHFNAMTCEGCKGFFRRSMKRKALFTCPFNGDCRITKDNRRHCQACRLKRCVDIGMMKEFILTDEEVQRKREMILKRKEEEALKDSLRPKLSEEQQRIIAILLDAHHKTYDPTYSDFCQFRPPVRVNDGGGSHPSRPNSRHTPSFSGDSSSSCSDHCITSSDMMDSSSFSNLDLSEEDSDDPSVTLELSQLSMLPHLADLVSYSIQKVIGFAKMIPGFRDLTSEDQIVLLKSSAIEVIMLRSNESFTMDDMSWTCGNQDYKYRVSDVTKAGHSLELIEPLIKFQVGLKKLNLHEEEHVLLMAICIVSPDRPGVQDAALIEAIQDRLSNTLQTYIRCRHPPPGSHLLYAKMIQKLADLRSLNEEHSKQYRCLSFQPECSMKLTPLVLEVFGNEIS
# Chain of Peroxisome proliferator-activated receptor delta (Homo sapiens) (Q03181 whole entry, looked up): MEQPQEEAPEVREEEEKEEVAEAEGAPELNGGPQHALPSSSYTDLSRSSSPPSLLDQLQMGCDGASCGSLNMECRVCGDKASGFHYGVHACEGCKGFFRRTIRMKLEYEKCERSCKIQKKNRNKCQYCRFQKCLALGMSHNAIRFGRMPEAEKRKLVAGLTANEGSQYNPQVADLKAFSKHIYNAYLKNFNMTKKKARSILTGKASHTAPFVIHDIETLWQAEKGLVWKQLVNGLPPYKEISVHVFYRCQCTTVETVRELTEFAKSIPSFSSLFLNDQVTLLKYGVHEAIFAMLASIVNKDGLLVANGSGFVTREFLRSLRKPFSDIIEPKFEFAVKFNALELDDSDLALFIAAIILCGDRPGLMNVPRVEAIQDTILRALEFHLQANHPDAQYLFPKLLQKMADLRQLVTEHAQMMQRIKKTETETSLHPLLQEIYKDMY
# Chain of Aryl hydrocarbon receptor (Homo sapiens) (P35869 whole entry, looked up): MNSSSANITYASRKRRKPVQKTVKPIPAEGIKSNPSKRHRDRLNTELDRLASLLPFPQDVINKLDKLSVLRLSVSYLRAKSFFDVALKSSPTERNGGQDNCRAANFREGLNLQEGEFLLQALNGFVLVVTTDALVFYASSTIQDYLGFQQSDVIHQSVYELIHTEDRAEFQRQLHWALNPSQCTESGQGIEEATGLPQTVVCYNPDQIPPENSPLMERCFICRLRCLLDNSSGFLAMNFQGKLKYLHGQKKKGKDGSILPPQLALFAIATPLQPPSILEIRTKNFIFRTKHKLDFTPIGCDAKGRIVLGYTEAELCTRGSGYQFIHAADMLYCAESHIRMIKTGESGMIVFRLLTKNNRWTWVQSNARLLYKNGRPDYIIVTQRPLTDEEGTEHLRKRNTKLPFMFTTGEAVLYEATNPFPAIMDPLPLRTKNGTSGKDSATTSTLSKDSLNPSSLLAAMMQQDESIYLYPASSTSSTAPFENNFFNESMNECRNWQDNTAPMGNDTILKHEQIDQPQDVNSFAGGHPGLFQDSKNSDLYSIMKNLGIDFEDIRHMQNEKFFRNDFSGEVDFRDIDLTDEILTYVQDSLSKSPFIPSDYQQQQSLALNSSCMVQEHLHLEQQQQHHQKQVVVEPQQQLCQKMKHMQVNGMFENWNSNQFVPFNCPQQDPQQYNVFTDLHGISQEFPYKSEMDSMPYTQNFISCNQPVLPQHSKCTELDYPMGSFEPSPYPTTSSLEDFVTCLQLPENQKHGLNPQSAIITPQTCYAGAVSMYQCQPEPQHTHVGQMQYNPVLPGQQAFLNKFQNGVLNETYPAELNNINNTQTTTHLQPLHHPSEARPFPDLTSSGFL
Structure (SMILES),Potency [1],Potency [2],Potency [3],Potency [4],Potency [5],Potency [6],Potency [7],Potency [8],Potency [9],outcome [10],Potency [11],Potency [12],Potency [13],Potency [14],Potency [15],Potency [16],Potency [17],Potency [18],outcome [19],Potency [20]
CCCc1c(OCCCOc2ccc(OCC(=O)O)cc2)ccc(C(C)=O)c1O,inactive,0.275 µM (active),inactive,inactive,inactive,inactive,inactive,0.011 µM (active),inactive,inactive,–,–,–,–,–,–,–,–,–,–
Nc1ccc(C(=O)OCCCOC(=O)c2ccc(N)cc2)cc1,inactive,inactive,–,–,inactive,–,inactive,–,inactive,inactive,inactive,43.6 µM (active),inactive,inactive,–,–,–,–,–,–
CC(=O)Oc1ccc(C(=C2CCCCC2)c2ccc(OC(C)=O)cc2)cc1,inactive,–,inactive,29.8 µM (active),inactive,inactive,26.6 µM (active),inactive,inactive,–,–,–,inactive,inactive,inactive,inactive,–,–,–,–
CCCC(=O)O[C@]1(C(=O)COC(=O)CC)CC[C@H]2[C@@H]3CCC4=CC(=O)CC[C@]4(C)[C@H]3[C@@H](O)C[C@@]21C,inactive,inactive,inactive,inactive,inactive,inactive,inactive,inactive,inactive,inactive,inactive,–,inactive,inactive,–,–,inactive,inactive,–,–
CCC(C(=O)OCCOCCN(CC)CC)c1ccccc1 (stereo not drawn),inactive,inactive,inactive,–,inactive,inactive,inactive,–,inactive,inactive,inactive,–,inactive,inactive,–,inactive,inactive,–,inactive,–
O=C(/C=C/c1ccccc1)OCCCc1ccccc1,inactive,–,inactive,–,–,inactive,inactive,inactive,–,inactive,inactive,–,inactive,–,–,–,inactive,inactive,inactive,–
CCC1(C)CC(=O)NC1=O (stereo not drawn),inactive,inactive,inactive,inactive,inactive,inactive,inactive,inactive,inactive,–,–,inactive,inactive,–,–,inactive,inactive,inactive,–,–
C[C@@H]1C[C@H]2[C@@H]3CCC4=CC(=O)C=C[C@]4(C)[C@@]3(F)[C@@H](O)C[C@]2(C)[C@H]1C(=O)CO,inactive,inactive,inactive,–,inactive,–,inactive,inactive,inactive,inactive,inactive,–,inactive,–,–,inactive,–,inactive,inactive,–
CC(C)C(=O)O,–,inactive,inactive,–,inactive,–,inactive,inactive,–,inactive,inactive,inactive,–,–,–,inactive,–,–,–,inactive
CC(C)=CC=O,inactive,inactive,–,–,inactive,inactive,inactive,inactive,inactive,inactive,inactive,–,inactive,–,–,inactive,–,inactive,inactive,–
CC1(C)O[C@@H]2C[C@H]3[C@@H]4CCC5=CC(=O)C=C[C@]5(C)[C@H]4[C@@H](O)C[C@]3(C)[C@]2(C(=O)CO)O1,inactive,–,inactive,–,inactive,inactive,inactive,–,inactive,inactive,inactive,–,inactive,–,–,inactive,inactive,–,inactive,–
Brc1cc(-c2ccc(Br)c(Br)c2Br)cc(Br)c1Br,inactive,–,inactive,–,inactive,inactive,inactive,inactive,–,inactive,inactive,–,–,–,–,–,inactive,–,inactive,–
O=C(CCCN1CCC(O)(c2ccc(Br)cc2)CC1)c1ccc(F)cc1,inactive,inactive,inactive,–,–,–,inactive,inactive,–,inactive,inactive,–,inactive,–,–,–,–,inactive,inactive,–
NC(=O)Nc1ccc(Cl)c(Cl)c1,inactive,inactive,inactive,–,–,inactive,inactive,inactive,inactive,inactive,inactive,–,inactive,inactive,inactive,inactive,inactive,inactive,inactive,–
CC1=CC(=O)CC(C)(C)C1(O)/C=C/C(C)=C\C(=O)O (stereo not drawn),inactive,inactive,inactive,–,inactive,inactive,inactive,inactive,inactive,inactive,–,inactive,inactive,inactive,inactive,inactive,inactive,inactive,–,–
CCOC(=O)C(C)Oc1ccc(Oc2nc3ccc(Cl)cc3o2)cc1 (stereo not drawn),inactive,inactive,inactive,–,inactive,inactive,inactive,inactive,inactive,–,inactive,–,inactive,inactive,inactive,inactive,inactive,inactive,–,–
CC(C)(CCl)c1ccccc1,inactive,–,inactive,inactive,inactive,inactive,–,inactive,inactive,inactive,inactive,–,–,inactive,–,inactive,inactive,inactive,–,–
CCCCC(=O)O[C@]1(C(=O)CO)CC[C@H]2[C@@H]3CCC4=CC(=O)CC[C@]4(C)[C@H]3[C@@H](O)C[C@@]21C,inactive,–,inactive,inactive,inactive,inactive,inactive,inactive,inactive,–,inactive,–,–,inactive,inactive,inactive,inactive,–,–,–
CC#N,inactive,–,inactive,inactive,inactive,–,inactive,inactive,inactive,–,–,–,inactive,inactive,–,inactive,inactive,–,–,–
